KinaseGlo FLuc = Kinase-Glo luciferase inhibition (counter-screen); Q27757; Kinase-Glo luciferase, ATP luminescence, 8 min; Potency, µM (top dose mostly 38.3 µM), inactives show top-dose activity change, negative = inhibition, most hits filed as inhibitors; 200,000 tested, 0.28% active; further: nearly all actives have a fitted effect of over 60% in size
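Inhibition of Kinase-Glo luciferase light generation was assessed at 10 uM ATP in pH 7.2 imidazole buffer, with luminescence measured after eight minutes at ambient temperature.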
RORgamma inh = inhibitors of mouse ROR gamma transcriptional activity. P51450. Drosophila S2 Gal4-RORgamma UAS-luciferase reporter, 20 h. Potency, µM (highest dose often 53.6 µM), without a hit: at the highest dose activity change, negative = inhibition, hits mostly inhibitors. 310,000 tested, 5.4% active. AID 2551; further: nearly all actives have a fitted effect of over 60% in size
Target sequence (P51450 whole entry, looked up, the tested form may be a part): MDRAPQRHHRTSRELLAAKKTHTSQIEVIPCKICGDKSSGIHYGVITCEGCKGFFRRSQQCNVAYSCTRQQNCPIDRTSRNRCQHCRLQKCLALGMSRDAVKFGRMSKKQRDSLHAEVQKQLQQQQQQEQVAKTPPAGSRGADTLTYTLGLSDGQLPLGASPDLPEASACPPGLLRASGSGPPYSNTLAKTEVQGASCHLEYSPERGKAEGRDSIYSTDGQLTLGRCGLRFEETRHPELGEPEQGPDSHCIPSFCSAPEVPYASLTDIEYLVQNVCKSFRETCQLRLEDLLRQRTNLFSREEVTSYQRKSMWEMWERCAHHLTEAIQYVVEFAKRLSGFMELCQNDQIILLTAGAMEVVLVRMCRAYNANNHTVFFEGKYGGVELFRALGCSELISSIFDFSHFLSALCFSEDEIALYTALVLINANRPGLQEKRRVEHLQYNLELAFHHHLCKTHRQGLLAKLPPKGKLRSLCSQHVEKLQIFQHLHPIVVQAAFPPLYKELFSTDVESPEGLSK
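ROR gamma transcriptional activity was tracked as Gal4-UAS luciferase output in stably transfected Drosophila Schneider cells, with compound added 1 hr before 700 uM copper sulfate induction and a 20 hr ambient-temperature incubation.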
VP16 counter = Gal4-VP16 reporter inhibition counter-screen; Drosophila S2 Gal4-VP16 UAS-luciferase, luminescence, 20 h; Potency, µM (series often up to 53.6 µM), for the others: at the highest dose activity, negative = inhibition, usual class: inhibitors; 310,000 tested, 3.5% active;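 further: Gal4-VP16 expression switched on by copper sulfate through the metallothionein promoter; nearly all actives have a fitted effect of over 50% in size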
* marks the source's active call; other numbers are inactive results; ? = inconclusive; / = not tested or not shown; [ ] = remark or other dose. Hits are enriched below; roughly 6.2% of the tested compounds scored in any of these assays. The call rests on the fitted dose curve; in most records, active means well fitted curve in the direction sought with a large enough effect; inconclusive means small, poorly fitted or top-dose-only effect, or another doubt; inactive means no such curve, though single readings can be large; an effect the other way counts as inactive or inconclusive. On the % scale 0 is the no-effect control and ±100 the full control effect; potency means the concentration at half of the fitted maximal effect.

SMILES | KinaseGlo FLuc | RORgamma inh | VP16 counter
Cc1ccccc1C(=O)NC(=S)Nc1ccc(Oc2ccc(Cl)cc2)cc1 | -3.0% | 3.16µM* | 11.2µM*
Cc1ccc(C(=O)Nc2ccc(C(=O)N/N=C/c3ccncc3)cc2)cc1 | -0.4% | ? | -6.3%
Cc1ccc(OCC(O)Cn2c3ccccc3c3ccccc32)cc1 (stereo unspecified) | -1.2% | 11.3% | -22.3%
CC(=O)O/N=C/c1c(N2CCOCC2)n(C)c2ccccc12 | -6.7% | 6.31µM* | 11.2µM*
CCCC[n+]1ccn(C2=C([O-])c3ccccc3C(=O)/C2=N\S(=O)(=O)c2ccc(Cl)cc2)c1 | / | 1.58µM* | ?
CCc1ccc(OCC2c3cc(OC)c(OC)cc3CCN2C(=S)NCCOC)cc1 (stereo unspecified) | 0.9% | 19.7%[10 µM] | -11.6%
COC(=O)c1cc(NC(=O)c2ccccc2F)cc(C(=O)OC)c1 | 1.4% | 16.0% | 0.2%
CNc1sc(C(=O)c2cccs2)c(N)c1-c1nc2ccccc2s1 | -9.6% | ? | 3.98µM*
Cc1ccc(NC(=S)NCC2CCCO2)cc1C (stereo unspecified) | -0.2% | ? | 10µM*
CC(=O)c1ccc(NC(=O)c2ccc(CNc3c(N4CCOCC4)c(=O)c3=O)cc2)cc1 | / | -6.6% | 6.7%
C=CCn1c(=O)c(C(=O)Nc2cccnc2)c(O)c2ccccc21 | 0.2% | 36.5% | -18.8%
C[C@@]12C=Cc3occc3[C@H]1CC[C@@]13C[C@@H](CC[C@H]12)[C@@](O)(CO)C3 | / | -40.0% | 2.5%
CC1=CC(c2ccccc2)=Nc2ccc(C)cc2N1 | -25.2% | -43.2% | -27.0%
COc1cc(OC)c(S(=O)(=O)Nc2ccccc2N2CCOCC2)cc1NC(C)=O | -0.9% | 34.1% | 1.9%
CN1CCN(c2ncc3ncc(=O)n(CCc4ccccc4)c3n2)CC1 | / | -21.4% | -3.2%
C[C@H]1[C@@H](OC(=O)CCC(=O)O)OC2OC3(C)CC[C@H]4[C@H](C)CC[C@@H]1[C@@]24OO3 (stereo partly specified) | / | -16.6% | -3.2%
Nc1nc(SCC(=O)Nc2ccc(Cl)c(S(=O)(=O)N3CCOCC3)c2)n[nH]1 | / | 7.3% | -5.5%
O=C(O)c1cccnc1SC1CC(=O)N(c2ccccc2)C1=O (stereo unspecified) | / | -2.0% | 1.0%
O=C(NCCc1ccccc1)C(=O)N/N=C/c1ccccc1C(F)(F)F | -2.6% | -1.5% | 0.7%
Cc1cc(C)n(-c2ccc(C(=O)NCCCN3CCOCC3)cc2)n1 | 7.3% | -23.4% | 3.9%
Cc1nc(N2CCN(S(=O)(=O)c3cccc4nonc34)CC2)c2c3c(sc2n1)CCCC3 | -2.4% | -33.6% | 3.6%
C/C=C/C=C\C(=O)Nc1cccc(C2=NOC3(C2)C[C@@H](C(N)=O)N(C(=O)c2cc([N+](=O)[O-])cc([N+](=O)[O-])c2C)C3)c1 (stereo partly specified) | / | -13.4% | 0.0%
Oc1ccc(-c2cn3cc(C(F)(F)F)ccc3n2)cc1 | -15.7% | 2.24µM* | 8.91µM*
COc1ccc(NC2c3ccccc3C(=O)N2Cc2ccccc2Cl)cc1OC (stereo unspecified) | / | 1.0% | 8.7%
Cc1ccc(C(=O)O/N=C/c2c(N3CCOCC3)n(C)c3ccccc23)cc1 | 2.3% | 1.12µM* | 3.55µM*
SMILES | KinaseGlo FLuc | RORgamma inh | VP16 counter
CC(=O)C1=C(c2ccccc2)N(C(C)=O)n2c(C)nnc2S1 | -2.8% | 11.2µM* | 17.8µM*
CC1=NN(C(=O)Cc2ccc([N+](=O)[O-])cc2)C(O)(C(F)(F)C(F)(F)F)C1 (stereo unspecified) | / | 3.55µM* | 5.01µM*
Cc1ccnc(NC(=O)c2cnc(Cl)c(Cl)c2)c1 | / | -30.9% | ?
S=C1NCN(Cc2cccnc2)CN1c1cccc(Cl)c1 | / | -12.3% | 2.8%
O=C(N/N=C/c1cc(O)ccc1[N+](=O)[O-])c1ccc2c(c1)OCCO2 | / | 10µM* | 8.91µM*
Cc1c(C(=O)Nc2ccccn2)sc2nc3n(c(=O)c12)CCC3 | / | ? | -22.6%
Cc1cc(C)n2cc(CSc3nc4ccccc4s3)nc2n1 | 2.9% | -29.3% | ?
COc1ccc(/C=N/Nc2nc3ccccc3s2)cc1O | -9.3% | ? | ?
Cc1ccc(C(=O)NC(=S)NCC2CCCO2)cc1 (stereo unspecified) | -2.5% | 15.8µM* | -21.3%
C[C@@H]1CCC(=O)N(C[C@@H](C)CSc2ccccc2)CC1 | / | 10.6% | 24.2%
NC(=O)c1ccccc1NC(=O)COc1ccc2c(c1)OCO2 | / | -8.1% | 3.2%
CN(C)CCNc1ncnc2c1sc1nc(N3CCCC3)c3c(c12)CC(C)(C)OC3 | / | -9.6% | -3.6%
O=C(CCc1ccccc1)NC1C2CC3CC(C2)CC1C3 (stereo unspecified) | / | 22.2% | -2.8%

Bioassay records as filed in PubChem BioAssay.
